The target of assay [1] is T1, Ephrin type-B receptor 1 (Homo sapiens) (UniProt P54762).
T1 sequence (whole entry): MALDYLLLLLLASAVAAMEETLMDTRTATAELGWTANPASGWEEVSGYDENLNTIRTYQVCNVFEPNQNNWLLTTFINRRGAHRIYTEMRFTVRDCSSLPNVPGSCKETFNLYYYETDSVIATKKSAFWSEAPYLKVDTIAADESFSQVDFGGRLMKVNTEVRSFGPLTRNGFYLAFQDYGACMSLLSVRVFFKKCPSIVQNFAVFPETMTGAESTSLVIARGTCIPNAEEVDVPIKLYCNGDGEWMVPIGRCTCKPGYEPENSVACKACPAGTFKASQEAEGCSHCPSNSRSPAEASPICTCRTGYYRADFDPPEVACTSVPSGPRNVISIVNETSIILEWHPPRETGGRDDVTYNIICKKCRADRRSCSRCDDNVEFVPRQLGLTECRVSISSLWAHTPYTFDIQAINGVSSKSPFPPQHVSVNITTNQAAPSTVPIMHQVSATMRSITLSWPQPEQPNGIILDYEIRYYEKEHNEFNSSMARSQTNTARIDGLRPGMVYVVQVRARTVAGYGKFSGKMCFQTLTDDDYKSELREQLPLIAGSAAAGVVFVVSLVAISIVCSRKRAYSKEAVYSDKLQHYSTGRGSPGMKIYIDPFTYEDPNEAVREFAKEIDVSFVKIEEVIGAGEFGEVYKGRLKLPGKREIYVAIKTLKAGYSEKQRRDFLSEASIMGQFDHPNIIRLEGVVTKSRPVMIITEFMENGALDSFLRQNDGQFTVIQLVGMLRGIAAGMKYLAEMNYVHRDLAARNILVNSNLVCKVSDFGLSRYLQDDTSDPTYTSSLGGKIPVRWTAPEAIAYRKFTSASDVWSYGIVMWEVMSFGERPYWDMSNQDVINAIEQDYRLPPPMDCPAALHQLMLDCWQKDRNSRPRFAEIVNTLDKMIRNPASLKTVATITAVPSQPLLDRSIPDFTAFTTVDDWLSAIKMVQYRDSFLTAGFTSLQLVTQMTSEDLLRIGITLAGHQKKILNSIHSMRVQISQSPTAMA
The following applies: at 10 µM.

Assay [2] concerns the target T2, Ephrin type-B receptor 2 (Homo sapiens) (UniProt P29323).
T2 sequence (whole entry): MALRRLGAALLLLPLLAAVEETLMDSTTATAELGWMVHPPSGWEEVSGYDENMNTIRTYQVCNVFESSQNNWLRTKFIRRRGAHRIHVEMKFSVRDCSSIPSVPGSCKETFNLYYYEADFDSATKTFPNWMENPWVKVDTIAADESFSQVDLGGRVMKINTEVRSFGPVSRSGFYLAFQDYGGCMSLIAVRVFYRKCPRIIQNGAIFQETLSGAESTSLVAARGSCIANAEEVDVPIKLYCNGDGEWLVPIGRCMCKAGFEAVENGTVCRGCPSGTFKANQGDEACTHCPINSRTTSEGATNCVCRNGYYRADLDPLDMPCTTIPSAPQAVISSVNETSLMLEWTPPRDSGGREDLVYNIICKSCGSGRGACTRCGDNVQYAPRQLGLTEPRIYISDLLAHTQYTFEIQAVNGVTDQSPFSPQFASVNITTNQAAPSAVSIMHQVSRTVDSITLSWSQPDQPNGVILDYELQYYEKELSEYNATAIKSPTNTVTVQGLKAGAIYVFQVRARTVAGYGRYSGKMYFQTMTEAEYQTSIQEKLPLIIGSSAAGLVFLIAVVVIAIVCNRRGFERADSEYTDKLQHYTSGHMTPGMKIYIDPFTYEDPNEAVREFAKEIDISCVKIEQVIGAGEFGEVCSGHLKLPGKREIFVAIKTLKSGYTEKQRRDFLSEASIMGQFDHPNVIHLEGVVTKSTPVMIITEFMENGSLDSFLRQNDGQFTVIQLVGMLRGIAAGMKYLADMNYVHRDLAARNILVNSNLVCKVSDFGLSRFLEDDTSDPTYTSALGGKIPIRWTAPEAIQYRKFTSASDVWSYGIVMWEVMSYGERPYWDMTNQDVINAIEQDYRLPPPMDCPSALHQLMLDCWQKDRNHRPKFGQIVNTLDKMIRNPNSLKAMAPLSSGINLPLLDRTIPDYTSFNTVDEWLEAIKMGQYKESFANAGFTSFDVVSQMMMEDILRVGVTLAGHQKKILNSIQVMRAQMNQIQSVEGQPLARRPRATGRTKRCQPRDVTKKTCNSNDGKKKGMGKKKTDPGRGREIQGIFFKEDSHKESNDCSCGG
The following applies: at 1 µM.

Assay [3] has as its target T2, Ephrin type-B receptor 2 (Homo sapiens). The following applies: at 10 µM.
The target of assay [4] is T3, Ephrin type-B receptor 3 (Homo sapiens) (UniProt P54753).
T3 sequence (whole entry): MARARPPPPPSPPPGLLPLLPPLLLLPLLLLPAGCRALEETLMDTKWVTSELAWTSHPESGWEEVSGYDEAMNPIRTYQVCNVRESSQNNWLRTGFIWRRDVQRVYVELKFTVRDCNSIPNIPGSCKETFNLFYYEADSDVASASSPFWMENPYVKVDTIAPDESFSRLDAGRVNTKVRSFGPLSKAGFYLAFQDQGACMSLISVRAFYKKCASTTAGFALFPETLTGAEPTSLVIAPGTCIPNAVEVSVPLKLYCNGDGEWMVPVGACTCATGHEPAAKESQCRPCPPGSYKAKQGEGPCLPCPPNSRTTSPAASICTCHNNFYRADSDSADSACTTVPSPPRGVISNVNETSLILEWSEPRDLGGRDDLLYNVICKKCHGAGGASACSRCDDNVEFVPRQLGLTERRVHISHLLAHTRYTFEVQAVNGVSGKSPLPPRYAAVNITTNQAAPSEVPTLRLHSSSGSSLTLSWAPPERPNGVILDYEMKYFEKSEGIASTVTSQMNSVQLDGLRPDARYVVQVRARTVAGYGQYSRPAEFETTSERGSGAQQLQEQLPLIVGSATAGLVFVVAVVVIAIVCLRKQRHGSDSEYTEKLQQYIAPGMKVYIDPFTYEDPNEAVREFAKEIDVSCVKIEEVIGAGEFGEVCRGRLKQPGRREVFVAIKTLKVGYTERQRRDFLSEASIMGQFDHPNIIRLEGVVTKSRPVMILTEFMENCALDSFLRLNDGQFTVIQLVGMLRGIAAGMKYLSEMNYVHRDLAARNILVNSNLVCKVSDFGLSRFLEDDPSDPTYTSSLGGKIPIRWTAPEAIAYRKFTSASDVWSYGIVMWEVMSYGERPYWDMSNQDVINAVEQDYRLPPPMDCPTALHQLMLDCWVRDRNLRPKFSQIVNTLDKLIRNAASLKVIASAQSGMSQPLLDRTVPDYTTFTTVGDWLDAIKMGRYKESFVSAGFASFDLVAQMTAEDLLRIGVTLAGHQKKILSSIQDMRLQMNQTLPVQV
The following applies: at 1 µM.

For assay [5], the target named is T3, Ephrin type-B receptor 3 (Homo sapiens). The following applies: at 10 µM.
Assay [6] addresses T4, Ephrin type-B receptor 4 (Homo sapiens) (UniProt P54760).
T4 sequence (whole entry): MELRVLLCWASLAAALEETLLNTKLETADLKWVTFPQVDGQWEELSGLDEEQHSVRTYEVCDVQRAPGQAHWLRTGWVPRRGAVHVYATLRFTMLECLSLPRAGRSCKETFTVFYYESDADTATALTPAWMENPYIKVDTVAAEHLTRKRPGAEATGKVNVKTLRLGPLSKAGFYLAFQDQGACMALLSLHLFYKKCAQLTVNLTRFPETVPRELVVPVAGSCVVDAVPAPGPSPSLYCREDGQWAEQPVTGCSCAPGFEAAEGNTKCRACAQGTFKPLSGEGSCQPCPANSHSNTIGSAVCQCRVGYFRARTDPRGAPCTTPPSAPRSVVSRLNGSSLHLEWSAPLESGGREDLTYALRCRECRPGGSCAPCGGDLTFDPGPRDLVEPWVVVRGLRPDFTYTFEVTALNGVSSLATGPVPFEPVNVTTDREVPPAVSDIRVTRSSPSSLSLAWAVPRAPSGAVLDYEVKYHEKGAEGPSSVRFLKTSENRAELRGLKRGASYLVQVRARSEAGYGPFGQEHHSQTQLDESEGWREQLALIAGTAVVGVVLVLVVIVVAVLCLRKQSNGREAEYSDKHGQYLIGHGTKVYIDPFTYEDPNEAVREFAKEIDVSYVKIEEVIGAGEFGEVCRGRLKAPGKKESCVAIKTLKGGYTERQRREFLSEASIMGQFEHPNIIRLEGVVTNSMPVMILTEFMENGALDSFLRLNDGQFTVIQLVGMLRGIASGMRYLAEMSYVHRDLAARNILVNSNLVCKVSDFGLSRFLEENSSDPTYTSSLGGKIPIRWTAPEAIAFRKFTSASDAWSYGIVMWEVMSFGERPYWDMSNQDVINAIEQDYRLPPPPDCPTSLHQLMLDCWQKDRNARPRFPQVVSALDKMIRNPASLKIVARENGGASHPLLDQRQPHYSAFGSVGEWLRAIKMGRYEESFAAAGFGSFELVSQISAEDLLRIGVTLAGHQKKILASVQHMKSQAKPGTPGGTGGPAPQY
The following applies: at 1 µM.

Assay [7] deals with T4, Ephrin type-B receptor 4 (Homo sapiens). The following applies: at 10 µM.
For assay [8], the target named is Receptor tyrosine-protein kinase erbB-4 (Homo sapiens) (UniProt Q15303). Conditions: at 1 µM; call rule not given here.
Sequence of Receptor tyrosine-protein kinase erbB-4 (Homo sapiens) (Q15303 whole entry): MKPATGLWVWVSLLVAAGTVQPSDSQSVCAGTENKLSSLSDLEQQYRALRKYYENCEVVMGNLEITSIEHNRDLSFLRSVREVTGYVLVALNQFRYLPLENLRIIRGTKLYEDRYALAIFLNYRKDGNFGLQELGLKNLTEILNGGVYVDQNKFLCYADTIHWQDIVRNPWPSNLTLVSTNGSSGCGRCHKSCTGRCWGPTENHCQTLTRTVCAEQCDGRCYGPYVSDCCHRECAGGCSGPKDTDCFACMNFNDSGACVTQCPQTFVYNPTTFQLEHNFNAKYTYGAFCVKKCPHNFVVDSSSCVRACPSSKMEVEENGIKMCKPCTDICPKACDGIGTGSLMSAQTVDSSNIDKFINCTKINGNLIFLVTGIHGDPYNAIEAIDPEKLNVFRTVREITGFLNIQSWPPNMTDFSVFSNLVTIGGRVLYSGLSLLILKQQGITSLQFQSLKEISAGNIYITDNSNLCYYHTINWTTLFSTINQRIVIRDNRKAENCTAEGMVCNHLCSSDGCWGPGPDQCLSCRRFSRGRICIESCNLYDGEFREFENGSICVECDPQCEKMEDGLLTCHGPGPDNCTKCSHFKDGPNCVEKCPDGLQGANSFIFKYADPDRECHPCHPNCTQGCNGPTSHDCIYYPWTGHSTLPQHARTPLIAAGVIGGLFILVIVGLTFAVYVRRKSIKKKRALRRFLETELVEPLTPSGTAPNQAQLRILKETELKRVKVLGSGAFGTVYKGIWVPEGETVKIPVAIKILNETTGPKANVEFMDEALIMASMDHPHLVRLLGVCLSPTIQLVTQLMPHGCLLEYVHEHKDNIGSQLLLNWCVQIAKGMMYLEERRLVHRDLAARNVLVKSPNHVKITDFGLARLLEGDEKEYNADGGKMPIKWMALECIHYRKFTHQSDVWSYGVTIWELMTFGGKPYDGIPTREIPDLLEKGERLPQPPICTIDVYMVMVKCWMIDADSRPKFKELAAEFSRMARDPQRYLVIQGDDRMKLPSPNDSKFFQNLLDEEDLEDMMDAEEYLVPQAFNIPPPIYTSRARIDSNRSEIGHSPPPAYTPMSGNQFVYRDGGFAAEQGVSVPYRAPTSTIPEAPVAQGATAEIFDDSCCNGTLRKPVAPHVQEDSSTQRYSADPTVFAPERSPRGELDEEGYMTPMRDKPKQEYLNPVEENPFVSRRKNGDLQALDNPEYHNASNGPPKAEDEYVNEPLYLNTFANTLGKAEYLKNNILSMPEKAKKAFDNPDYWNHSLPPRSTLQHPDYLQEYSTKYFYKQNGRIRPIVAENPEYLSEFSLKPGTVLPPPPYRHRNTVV
For assay [9] the target is unchanged. The following applies: at 10 µM.
Assay [10] addresses Focal adhesion kinase 1 (Homo sapiens) (UniProt Q05397). The following applies: at 1 µM.

Sequence of Focal adhesion kinase 1 (Homo sapiens) (Q05397 2-1052 limits assumed): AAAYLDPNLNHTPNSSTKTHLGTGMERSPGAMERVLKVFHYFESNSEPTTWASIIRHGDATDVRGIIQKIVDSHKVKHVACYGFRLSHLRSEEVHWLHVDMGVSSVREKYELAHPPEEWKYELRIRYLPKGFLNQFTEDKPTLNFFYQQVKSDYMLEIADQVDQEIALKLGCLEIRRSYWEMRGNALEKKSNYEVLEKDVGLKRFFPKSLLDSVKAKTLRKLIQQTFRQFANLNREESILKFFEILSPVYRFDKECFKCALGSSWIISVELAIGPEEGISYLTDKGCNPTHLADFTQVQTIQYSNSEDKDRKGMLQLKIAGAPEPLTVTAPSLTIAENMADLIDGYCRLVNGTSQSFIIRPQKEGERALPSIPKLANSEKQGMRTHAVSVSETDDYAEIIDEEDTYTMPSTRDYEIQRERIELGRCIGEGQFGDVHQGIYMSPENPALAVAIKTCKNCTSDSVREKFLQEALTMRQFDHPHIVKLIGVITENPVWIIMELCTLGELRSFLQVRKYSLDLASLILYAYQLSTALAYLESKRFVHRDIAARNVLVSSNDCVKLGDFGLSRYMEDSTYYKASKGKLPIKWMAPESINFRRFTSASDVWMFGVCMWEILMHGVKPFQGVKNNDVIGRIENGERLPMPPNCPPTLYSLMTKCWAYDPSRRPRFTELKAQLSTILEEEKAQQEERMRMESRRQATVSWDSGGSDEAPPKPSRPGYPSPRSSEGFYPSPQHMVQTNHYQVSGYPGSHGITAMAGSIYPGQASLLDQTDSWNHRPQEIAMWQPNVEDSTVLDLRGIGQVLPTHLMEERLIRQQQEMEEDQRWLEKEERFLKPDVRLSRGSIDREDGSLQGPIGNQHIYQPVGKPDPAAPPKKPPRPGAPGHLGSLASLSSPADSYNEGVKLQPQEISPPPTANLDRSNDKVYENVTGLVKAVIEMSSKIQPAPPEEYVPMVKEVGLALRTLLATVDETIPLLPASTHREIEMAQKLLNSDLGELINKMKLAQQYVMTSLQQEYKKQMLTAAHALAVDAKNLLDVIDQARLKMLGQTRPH

Broadly, the residual activity is the signal under treatment as a percentage of the control signal. As to `O=C(Nc1cccc(Nc2nccc(Nc3cccc(C(F)(F)F)c3)n2)c1)C1CC1`, the residual activity in assay [1] was 7%; in assay [2], 93%; in assay [3], 26%; in assay [4] it was 106% (inactive); in [5], 113%; in [6] it was 109%. Besides, the residual activity is 10% in [7], 98% in [8], 96% in assay [9] and 51% in assay [10].

Source of the values: ChEMBL document CHEMBL2218924, “A broad activity screen in support of a chemogenomic map for kinase signalling research and drug discovery” (Biochem J, 2013).
